# Data: ChEMBL document CHEMBL4513216, “Probing the Open Global Health Chemical Diversity Library for Multistage-Active Starting Points for Next-Generation Antimalarials” (ACS Infect Dis, 2020)
# Among all 68,000 compounds or so, about 2,700 (4%) showed an effect of 50% or more. This is one part of a sample in which strong results are shown more often than they occur.
# Tested on: Plasmodium berghei
# Test: Screen against P. berghei liver stage (PbLuc), transformed with Luciferase, at 2uM
# Format: functional, HepG2
# Conditions: tested at 2 uM
row,Compound,INHIBITION [%]
1,CSCC(C)(O)CNC(=O)c1ccc(F)cc1Cl (stereo not drawn),-29.65
2,O=c1c(NCc2ccccn2)c(NCC(O)CN2CCOCC2)c1=O (stereo not drawn),15.02
3,CCSCc1ccnc(NC(=O)C2CCCO2)c1 (stereo not drawn),31.62
4,CCO[C@@H]1CCN(C(=O)N(C)C)[C@@H]1Cc1cnn(C)c1,63.84
5,Cc1occc1C(=O)N1CCc2c(CNS(C)(=O)=O)cncc2C1,-15.09
6,O=C(Cc1ccccc1Cl)N1CCN(CC(O)COCCO)CC1 (stereo not drawn),-13.06
7,CC(C)COc1cncc(NCCc2nnc3ccccn23)n1,39.02
8,Cn1ncc2c(NC3CCC3)nc(-c3ccncc3)nc21,-24.62
9,c1cnn(C[C@@H]2C[C@@H]3CN(CC4CC4)CC[C@@H]3N2c2nccs2)c1,-11.68
10,O=C(c1cnc(-c2cccs2)s1)N1CCCC(n2ccnc2)C1 (stereo not drawn),64.16
11,COc1ccnc(N2CCN(C(=O)Cc3csc(C)n3)CC2)n1,51.35
12,Cc1nc(N2CCN(C(=O)C3CCCC3)CC2)c2c(n1)c(C)nn2C,-36.89
13,COc1cccc(-c2cccc(CN3C[C@H]4CC[C@@H](C3)N(C)C4=O)c2)c1,56.49
14,Cc1cc(C2CCCN2C(=O)Cn2c(C)cc(=O)c3ccccc32)on1 (stereo not drawn),64.83
15,Cc1nc(N2CCC3(CCCNC3=O)C2)nc2c1CCCC2 (stereo not drawn),62
16,O=C(NCC1CC1)C1CN(Cc2cccs2)Cc2ccnn2C1 (stereo not drawn),23.53
17,CC(C)CN1CCC(NCCNc2cccnc2)CC1,2.06
18,CCOc1ccc(Br)cc1C1CCCN1 (stereo not drawn),53.55
19,O=C(CN1CCCC(O)C1)NC(=O)NCc1cccs1 (stereo not drawn),-4.29
20,O=C(CCS(=O)(=O)C1CCCC1)NCc1ccccc1Cn1cncn1,31.57
21,CC(C(=O)Nc1ccc2ccccc2c1)N1CCC(n2ccnc2)CC1 (stereo not drawn),-17.84
22,NC(=O)CN1CCCN(C(=O)Cc2ccc(F)cc2)CC1,33.12
23,COc1ccc(N2CCC(N3C[C@H](NC(C)=O)[C@@H](C(C)C)C3)CC2)cc1,55.36
24,CO[C@H]1CO[C@@]2(CCCN(C(=O)N3CCCC3)C2)C1,28.13
25,CN(CC(=O)NCCC#N)C(c1ccccc1)c1ccccc1,21.71
26,CCc1oc(C(=O)NC(C)Cc2cnccn2)cc1CN1CCCC1 (stereo not drawn),12.11

row,Compound,INHIBITION [%]
1,CCNC(=O)N1CCC(NC(=O)NCCc2cc(F)cc(F)c2)C1 (stereo not drawn),24.82
2,CCc1nccn1C1CCCN(C(=O)c2ccc3c(c2)nnn3C)C1 (stereo not drawn),58.05
3,COCCN1CCN(C(=O)C(c2cccc(F)c2)N(C)C)CC1 (stereo not drawn),48.21
4,Cc1ccc(CNC2CC3(CCN(CCO)CC3)c3ccccc32)s1 (stereo not drawn),47.05
5,COC(=O)c1cccc(S(=O)(=O)NC(=O)COC2CCCCC2)c1,19.64
6,Cc1nc(C)n(CC2CCCN2CC(=O)Nc2cc(C(C)C)no2)n1 (stereo not drawn),35.42
7,Cc1nc(C)n(CC2CCCN2CC(=O)Nc2cc(C)on2)n1 (stereo not drawn),-1.02
8,CC(=O)NCCNC(=O)C1(N2CCCCC2)Cc2ccccc2C1,10.91
9,COCCNC(=O)Cn1cc2c(n1)c(C)nn2C(C)C,-28.32
10,CCc1nnsc1C(=O)N1CCCC1c1c(C)nn(C)c1OC (stereo not drawn),-12.75
11,COC(=O)c1cc(OCC2CCC2)cc(C(=O)N[C@@H]2CCCNC2)c1,-28.09
12,Cc1csc(N2CCCN(C(=O)c3c(C)noc3C)CC2)n1,24.65
13,Cc1ccc(NC2CCN(C(=O)c3cccnc3O)CC2)nn1,-31.57
14,COc1ccc(CC(=O)NC(C)c2nc3cccnc3n2C(C)C)cc1 (stereo not drawn),-39.63
15,CC(C)(C)OC(=O)NC1CCCN(Cc2cccs2)C1 (stereo not drawn),1.08
16,Cc1ncsc1CN1Cc2cn(C)nc2C(COCC2CC2)C1 (stereo not drawn),-64.59
17,CCCc1nnsc1C(=O)NCC1CCN(S(C)(=O)=O)CC1,-4.49
18,FC(F)(F)c1nc(NC2CCCC2)c2ccccc2n1,15.52
19,c1cc(-c2cnc(C3CCNCC3)cn2)n[nH]1,66.18
20,CN1CCCC[C@@H]2[C@H]1[C@@H](c1ccccc1)CCN2S(=O)(=O)N1CCCC1,49.9
21,Cn1ccnc1CNC1CCCN(Cc2noc(C3CC3)n2)C1 (stereo not drawn),50.32
22,COC(=O)[C@@H]1Cc2ncn(C)c2CN1S(=O)(=O)c1cccs1,51.81
23,Cc1ccc(CN2CC[C@H](O)[C@@H](n3ccc(=O)[nH]c3=O)CC2)cc1,29.89
24,COc1ccc2c(ccn2CCC(=O)/N=c2\[nH]nc(C3CCCO3)s2)c1 (stereo not drawn),1.57
25,CN1CC2(CCCN(Cc3nnc(-c4ccco4)o3)CC2)OC1=O (stereo not drawn),16.82
26,COC(=O)C1CCCCN1C(=O)c1ccc(N(C)C)cc1F (stereo not drawn),36.67

row,Compound,INHIBITION [%]
1,O=C(NCc1ccccc1)[C@H]1C[C@H]2CN(S(=O)(=O)C3CC3)C[C@@H]1O2,14.94
2,Cc1nc(C)n(CC2CCCCN2CC(=O)Nc2cccnc2)n1 (stereo not drawn),-12.75
3,CCNC(=O)N(C)C(c1ccccc1)c1ccccn1 (stereo not drawn),-18.26
4,Cc1cc(=O)n2ncnc2n1CC(O)c1ccccc1Cl (stereo not drawn),5.36
5,Cc1nnc(CN(Cc2cccc(Cl)c2)C(C)C)o1,41.05
6,c1cnc(-c2nc(CN3CCN(CC4CC4)CC3)cs2)nc1,24.88
7,CCc1c(C)nc2ccccc2c1N1CCC(O)CC1,60.13
8,Cc1cc(C)nc(N2CCC(Cn3cc(C(N)=O)cn3)CC2)n1,0.93
9,CC(O)CN1CCN(C(=O)c2cccn2Cc2ccccc2)CC1 (stereo not drawn),15.28
10,Cc1cc(=O)n2ncnc2n1CC(O)COCc1ccccc1Cl (stereo not drawn),19.59
11,O=C(NCCn1ccc(-c2ccncc2)n1)c1ccc2c(c1)OCO2,6.33
12,COc1c(CNCc2ccc(C(=O)N(C)C)cc2)c(C)nn1C,-11.71
13,O=C(NCC1Cn2nnc(-c3ccsc3)c2CO1)c1ccc[nH]1 (stereo not drawn),34.16
14,COc1ncccc1CNC(=O)NCCNC(=O)c1ccco1,39.92
15,CCc1nc(CN2CCCN(C(=O)c3occc3C)CC2)cs1,21.52
16,Cc1cc(N2CCN(c3ccc(=O)[nH]n3)CC2)nc(-c2ccncc2)n1,-2.96
17,Cc1nc2c(C)cccc2cc1C(=O)N1CCC2(CCNCC2)CC1,-10.67
18,COc1ccc(CN2CCc3sccc3C2C)cc1CN1CCOCC1 (stereo not drawn),56.39
19,CN(C)C(=O)N1Cc2nnn(C)c2C(COCc2cccnc2)C1 (stereo not drawn),-16.25
20,O=C(NCc1cccnc1-n1cncn1)c1cc(Cl)ccn1,34
21,Cn1ccnc1CN1C[C@@H]2OCCN(c3ncccn3)[C@@H]2C1,52.17
22,CC(C)=CCN1CCN(S(=O)(=O)c2cn(C)cn2)[C@H]2CS(=O)(=O)C[C@H]21,50.98
23,COc1ccc(CCN2CC(NCc3ncc[nH]3)CC2=O)cc1 (stereo not drawn),45.41
24,COCCN(Cc1cccnc1)S(=O)(=O)c1cc(C)ccc1F,37.79
25,O=C(Nc1cccnc1)[C@@H]1C[C@H]2OCC[C@H]2N(Cc2ccsc2)C1,-83.74
26,CC1CCCN(CCNC(=O)c2ccn(-c3ccccc3)n2)C1 (stereo not drawn),-61.61

row,Compound,INHIBITION [%]
1,Cc1cc(CN2CCCC(CNC(=O)Cn3cccn3)C2)oc1C (stereo not drawn),2.9
2,COc1ccc(CN2CCC(c3cc(O)nc(C)n3)C2)c(OC)c1 (stereo not drawn),52.01
3,COC1COC2(CCN(Cc3ccccc3C)CC2)C1 (stereo not drawn),27.65
4,Cn1nc(C(=O)N2CCC(Oc3ccc(C#N)cn3)CC2)ccc1=O,37.08
5,CCCn1nc(C)c2c1NC(=O)CC2c1ccc(CN2CCCC2)s1 (stereo not drawn),5.02
6,O=C(c1ccncc1F)N1CC[C@@H]2OC(COCC3CC3)CC[C@@H]21 (stereo partly drawn),27.08
7,COc1ccc(C(=O)C2CCCN(c3cc(OC)ncn3)C2)c(C)c1 (stereo not drawn),60
8,Cc1cccc(OCCN2CCC(c3ccnn3CCO)CC2)c1,7.13
9,Cn1cnc(S(=O)(=O)NCC2(O)CCOc3ccccc32)c1 (stereo not drawn),45.19
10,CCS(=O)(=O)N1CCC2(CC(=O)N(c3ccccc3C)C2)C1 (stereo not drawn),46.87
11,COCCC(=O)N1CCc2c(CNc3ncccn3)cncc2C1,17.77
12,CCc1cc(CN2C[C@@H]3CC[C@H]2CN(C2Cc4ccccc4C2)C3)on1,36.79
13,Cc1ccn2c(F)c(C(=O)N3CCC4(CCC(=O)N(C)C4)CC3)nc2c1,6.81
14,O=C(C1CCCOC1)N1CCCCc2ccccc21 (stereo not drawn),16.09
15,CC(O)CN1CCN(C(=O)c2cnc(OC(C)C)c(Cl)c2)CC1 (stereo not drawn),19.59
16,CCO[C@@H]1CO[C@@]2(CCCN(S(=O)(=O)c3ccccc3)C2)C1,32.66
17,O=C(NCCCc1ccco1)c1ccc(N2CCOCC2)cc1,-89.85
18,COCC(=O)N1CC[C@]2(O)CCN(C(=O)CCc3ccsc3)C[C@@H]2C1,-11.68
19,Cn1ncc2c1C(COCC1CC1)CN(S(=O)(=O)C1CC1)C2 (stereo not drawn),3.63
20,CC(C)NS(=O)(=O)c1cc(C(=O)O)cc(-c2ccccc2C#N)c1,-10.44
21,COc1ncc(-c2ccc(C(N)=O)cc2)c(OC)n1,29.41
22,NC(=O)CN1CCCN(C(=O)c2ccc(SC(F)F)cc2)CC1,2.31
23,NC(=O)C1CCN(CC(=O)N(Cc2ccccc2)Cc2nccs2)CC1,26.93
24,N[C@@H]1CCC[C@@H](Oc2ccc(F)cc2Oc2cccc(F)c2)[C@@H]1O,35.73
25,CCOCC(=O)N1C[C@H]2CCC[C@@]2(COC)C1,42.4
